In the supplement of paper PMC10849652:
About 7,900 targets were measured; listed, in parts, are those with a hit and a random draw of the rest. About 0.6% of all pairs of compound and target were hits. Unmarked numbers belong to inactive results.

Assays:
Assay in all cases: log2 fold change, soluble protein after heating vs DMSO (PISA); higher = thermal stabilisation; K562 cells, 10 uM, 30 min; active = over 0.2 and 3.5 SD of the protein, either way, in both replicates (recomputed)
[1] = compound: COC1=CC=C(C=C1)CN2C=CC3=C2C=C(C=C3)C(=O)NO
How it was run: (§1)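 K562 cells at 2×10^6 cells/mL were treated for 30 min with 10 μM compound, and aliquots were heated for 3 min over 48°C-58°C before pooling. Extraction used PBS with 0.5% NP-40 at 4°C, and soluble protein was the supernatant after 21,000xg for 90 min, measured by TMTpro 16plex LC-MS/MS with channel sums equalised. Thermal stability values, relative to control samples and from duplicates, are log2 fold changes.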

filanesib = compound: CON(C)C(=O)N1N=C(c2cc(F)ccc2F)S[C@@]1(CCCN)c1ccccc1 [filanesib]
How it was run: as §1

zotarolimus = compound: CO[C@H]1C[C@@H]2CC[C@@H](C)[C@@](O)(O2)C(=O)C(=O)N2CCCC[C@H]2C(=O)O[C@H]([C@H](C)C[C@@H]2CC[C@H](n3cnnn3)[C@H](OC)C2)CC(=O)[C@H](C)/C=C(\C)[C@@H](O)[C@@H](OC)C(=O)[C@H](C)C[C@H](C)/C=C/C=C/C=C/1C [zotarolimus]
How it was run: as §1

idasanutlin = compound: COc1cc(C(=O)O)ccc1NC(=O)[C@@H]1N[C@@H](CC(C)(C)C)[C@](C#N)(c2ccc(Cl)cc2F)[C@H]1c1cccc(Cl)c1F [idasanutlin]
How it was run: as §1

alisertib = compound: COc1cc(Nc2ncc3c(n2)-c2ccc(Cl)cc2C(c2c(F)cccc2OC)=NC3)ccc1C(=O)O [alisertib]
How it was run: as §1

[2] = compound: COc1cc2nc(-c3cc(F)ccc3O)nc(N[C@@H]3CNC[C@H]3C(C)(C)O)c2cc1OC
How it was run: as §1

gefitinib = compound: COc1cc2ncnc(Nc3ccc(F)c(Cl)c3)c2cc1OCCCN1CCOCC1 [gefitinib]
How it was run: as §1

[3] = compound: COc1cccc2cc(-c3nc([C@H]4CC[C@H](C(=O)O)CC4)n4ncnc(N)c34)[nH]c12
How it was run: as §1

lapatinib = compound: CS(=O)(=O)CCNCc1ccc(-c2ccc3ncnc(Nc4ccc(OCc5cccc(F)c5)c(Cl)c4)c3c2)o1 [lapatinib]
How it was run: as §1

pictilisib = compound: CS(=O)(=O)N1CCN(Cc2cc3nc(-c4cccc5[nH]ncc45)nc(N4CCOCC4)c3s2)CC1 [pictilisib]
How it was run: as §1

[4] = compound: CS(=O)(=O)c1ccc(-c2cnc(N)c(C(=O)Nc3ccccc3)n2)cc1
How it was run: as §1

crizotinib = compound: C[C@@H](Oc1cc(-c2cnn(C3CCNCC3)c2)cnc1N)c1c(Cl)ccc(F)c1Cl [crizotinib]
How it was run: as §1

[5] = compound: C[C@@H]1COCCN1C2=NC(=NC(=C2)C3(CC3)S(=O)(=O)C)C4=C5C=CNC5=CC=C4
How it was run: as §1

[6] = compound: C[C@H](C1=CC=C(C=C1)C(=O)NC2=C3C=CNC3=NC=C2)N
How it was run: as §1

duvelisib = compound: C[C@H](Nc1ncnc2nc[nH]c12)c1cc2cccc(Cl)c2c(=O)n1-c1ccccc1 [duvelisib]
How it was run: as §1

gandotinib = compound: Cc1cc(Nc2cc(CN3CCOCC3)c3nc(C)c(Cc4ccc(Cl)cc4F)n3n2)n[nH]1 [gandotinib]
How it was run: as §1

tozasertib = compound: Cc1cc(Nc2cc(N3CCN(C)CC3)nc(Sc3ccc(NC(=O)C4CC4)cc3)n2)n[nH]1 [tozasertib]
How it was run: as §1

[7] = compound: Cc1cc(SCc2sc(-c3ccc(C(F)(F)F)cc3)nc2C)ccc1OCC(=O)O
How it was run: as §1

doramapimod = compound: Cc1ccc(-n2nc(C(C)(C)C)cc2NC(=O)Nc2ccc(OCCN3CCOCC3)c3ccccc23)cc1 [doramapimod]
How it was run: as §1

ispinesib = compound: Cc1ccc(C(=O)N(CCCN)[C@@H](c2nc3cc(Cl)ccc3c(=O)n2Cc2ccccc2)C(C)C)cc1 [ispinesib]
How it was run: as §1

UniProt P08236, sequence (P08236 whole entry, looked up): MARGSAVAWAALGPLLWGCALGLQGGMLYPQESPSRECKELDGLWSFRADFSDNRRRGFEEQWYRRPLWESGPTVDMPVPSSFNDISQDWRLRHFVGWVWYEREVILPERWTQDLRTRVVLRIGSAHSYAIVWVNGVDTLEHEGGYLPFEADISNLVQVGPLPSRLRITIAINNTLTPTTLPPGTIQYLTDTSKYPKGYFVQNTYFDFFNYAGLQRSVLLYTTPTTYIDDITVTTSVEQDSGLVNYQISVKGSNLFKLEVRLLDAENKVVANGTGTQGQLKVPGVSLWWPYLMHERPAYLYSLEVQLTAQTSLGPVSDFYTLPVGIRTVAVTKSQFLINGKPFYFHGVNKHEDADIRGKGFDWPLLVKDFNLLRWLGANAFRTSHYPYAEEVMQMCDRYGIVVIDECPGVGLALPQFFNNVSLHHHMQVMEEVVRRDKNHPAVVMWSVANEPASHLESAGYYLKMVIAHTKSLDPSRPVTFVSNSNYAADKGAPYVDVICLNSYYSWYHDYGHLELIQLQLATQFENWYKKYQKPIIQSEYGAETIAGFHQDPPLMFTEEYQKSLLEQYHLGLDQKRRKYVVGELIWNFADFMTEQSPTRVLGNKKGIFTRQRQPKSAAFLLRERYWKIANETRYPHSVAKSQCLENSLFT
UniProt O00291, sequence (O00291 whole entry, looked up): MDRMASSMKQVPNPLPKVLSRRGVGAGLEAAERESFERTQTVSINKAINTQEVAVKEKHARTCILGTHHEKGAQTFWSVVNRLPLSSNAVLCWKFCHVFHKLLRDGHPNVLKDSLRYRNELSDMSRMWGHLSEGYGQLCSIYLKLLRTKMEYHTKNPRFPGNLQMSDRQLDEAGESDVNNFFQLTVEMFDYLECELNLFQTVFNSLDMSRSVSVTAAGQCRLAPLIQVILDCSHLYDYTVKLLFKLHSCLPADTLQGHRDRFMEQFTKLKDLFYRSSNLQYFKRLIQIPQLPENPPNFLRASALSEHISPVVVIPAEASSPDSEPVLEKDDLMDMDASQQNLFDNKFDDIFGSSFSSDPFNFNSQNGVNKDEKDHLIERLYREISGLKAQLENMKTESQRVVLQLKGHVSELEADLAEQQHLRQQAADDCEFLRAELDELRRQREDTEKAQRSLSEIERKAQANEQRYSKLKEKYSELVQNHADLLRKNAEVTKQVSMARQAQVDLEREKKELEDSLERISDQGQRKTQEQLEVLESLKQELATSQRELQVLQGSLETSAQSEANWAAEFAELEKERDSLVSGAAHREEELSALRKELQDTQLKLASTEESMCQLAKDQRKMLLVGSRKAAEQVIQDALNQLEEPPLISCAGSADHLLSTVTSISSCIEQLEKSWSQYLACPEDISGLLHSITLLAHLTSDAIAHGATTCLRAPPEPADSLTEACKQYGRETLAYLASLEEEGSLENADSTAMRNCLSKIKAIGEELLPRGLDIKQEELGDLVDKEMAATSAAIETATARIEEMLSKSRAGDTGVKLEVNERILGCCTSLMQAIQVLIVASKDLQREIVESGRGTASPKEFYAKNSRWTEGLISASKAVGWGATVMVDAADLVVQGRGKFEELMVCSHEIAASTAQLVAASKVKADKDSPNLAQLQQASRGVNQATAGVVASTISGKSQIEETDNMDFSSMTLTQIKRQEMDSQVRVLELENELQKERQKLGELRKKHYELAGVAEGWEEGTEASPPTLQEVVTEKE
UniProt O94925, sequence (O94925 whole entry, looked up): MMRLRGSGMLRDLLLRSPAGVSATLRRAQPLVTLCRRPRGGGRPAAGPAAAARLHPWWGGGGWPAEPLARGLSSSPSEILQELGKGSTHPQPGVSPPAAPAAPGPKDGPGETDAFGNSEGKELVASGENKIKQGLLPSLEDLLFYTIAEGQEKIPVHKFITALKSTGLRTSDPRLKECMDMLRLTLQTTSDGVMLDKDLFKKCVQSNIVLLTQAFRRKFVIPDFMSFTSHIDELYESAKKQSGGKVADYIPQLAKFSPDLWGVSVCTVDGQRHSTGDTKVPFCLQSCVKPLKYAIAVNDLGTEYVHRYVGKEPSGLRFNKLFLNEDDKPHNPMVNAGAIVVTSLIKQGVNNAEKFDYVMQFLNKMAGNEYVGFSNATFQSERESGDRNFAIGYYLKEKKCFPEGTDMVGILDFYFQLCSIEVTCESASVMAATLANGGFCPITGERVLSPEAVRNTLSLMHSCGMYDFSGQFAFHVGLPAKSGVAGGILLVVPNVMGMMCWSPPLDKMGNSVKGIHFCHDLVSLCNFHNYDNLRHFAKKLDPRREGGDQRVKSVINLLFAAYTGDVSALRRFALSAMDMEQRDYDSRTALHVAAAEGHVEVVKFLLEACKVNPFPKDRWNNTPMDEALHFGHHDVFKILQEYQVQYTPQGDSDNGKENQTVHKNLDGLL
UniProt P52789, sequence (P52789 whole entry, looked up): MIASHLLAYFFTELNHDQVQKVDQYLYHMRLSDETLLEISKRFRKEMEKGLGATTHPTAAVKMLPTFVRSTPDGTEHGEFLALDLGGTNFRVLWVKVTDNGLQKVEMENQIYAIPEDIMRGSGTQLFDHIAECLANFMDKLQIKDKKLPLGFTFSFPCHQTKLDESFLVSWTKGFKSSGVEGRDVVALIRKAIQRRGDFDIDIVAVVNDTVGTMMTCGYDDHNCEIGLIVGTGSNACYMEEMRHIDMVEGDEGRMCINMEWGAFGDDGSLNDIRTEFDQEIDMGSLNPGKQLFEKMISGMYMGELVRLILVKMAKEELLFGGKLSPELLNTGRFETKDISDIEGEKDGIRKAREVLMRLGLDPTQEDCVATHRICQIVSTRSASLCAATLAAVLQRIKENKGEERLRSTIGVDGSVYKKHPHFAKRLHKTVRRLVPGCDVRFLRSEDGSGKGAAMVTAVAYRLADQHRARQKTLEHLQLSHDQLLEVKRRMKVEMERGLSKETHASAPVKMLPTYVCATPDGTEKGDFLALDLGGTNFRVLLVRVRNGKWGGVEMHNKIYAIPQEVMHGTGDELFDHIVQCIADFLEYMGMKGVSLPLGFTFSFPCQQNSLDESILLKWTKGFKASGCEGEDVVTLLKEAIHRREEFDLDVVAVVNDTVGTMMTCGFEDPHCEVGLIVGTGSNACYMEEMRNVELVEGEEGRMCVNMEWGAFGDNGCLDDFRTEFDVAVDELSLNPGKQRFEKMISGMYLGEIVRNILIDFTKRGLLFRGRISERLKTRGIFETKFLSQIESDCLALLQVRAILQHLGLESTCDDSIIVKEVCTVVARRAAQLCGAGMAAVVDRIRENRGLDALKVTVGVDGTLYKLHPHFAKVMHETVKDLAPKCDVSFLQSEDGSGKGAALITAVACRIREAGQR
UniProt Q9Y680, sequence (Q9Y680 whole entry, looked up): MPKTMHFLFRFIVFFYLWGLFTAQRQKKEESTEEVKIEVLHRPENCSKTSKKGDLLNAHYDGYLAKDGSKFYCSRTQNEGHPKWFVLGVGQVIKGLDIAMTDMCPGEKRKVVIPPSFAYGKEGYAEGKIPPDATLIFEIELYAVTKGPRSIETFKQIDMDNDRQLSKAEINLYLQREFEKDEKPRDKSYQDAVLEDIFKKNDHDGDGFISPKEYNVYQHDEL
UniProt P09211, sequence (P09211 whole entry, looked up): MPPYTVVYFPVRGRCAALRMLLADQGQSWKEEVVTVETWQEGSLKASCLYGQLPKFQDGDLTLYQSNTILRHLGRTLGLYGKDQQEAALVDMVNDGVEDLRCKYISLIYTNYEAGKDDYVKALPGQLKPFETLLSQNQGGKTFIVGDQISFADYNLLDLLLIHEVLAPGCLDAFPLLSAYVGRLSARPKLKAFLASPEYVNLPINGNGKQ
UniProt P50213, sequence (P50213 whole entry, looked up): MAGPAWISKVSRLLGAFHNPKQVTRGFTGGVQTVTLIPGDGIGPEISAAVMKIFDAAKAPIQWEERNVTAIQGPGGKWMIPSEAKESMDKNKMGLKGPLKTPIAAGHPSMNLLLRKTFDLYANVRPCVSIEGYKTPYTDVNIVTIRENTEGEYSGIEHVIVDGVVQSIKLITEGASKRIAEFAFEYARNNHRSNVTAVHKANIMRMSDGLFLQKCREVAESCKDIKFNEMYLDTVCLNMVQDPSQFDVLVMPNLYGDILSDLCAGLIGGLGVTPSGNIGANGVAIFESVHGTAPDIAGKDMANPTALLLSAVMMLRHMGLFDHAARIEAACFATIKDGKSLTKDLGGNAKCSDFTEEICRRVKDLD
UniProt Q9Y692, sequence (Q9Y692 whole entry, looked up): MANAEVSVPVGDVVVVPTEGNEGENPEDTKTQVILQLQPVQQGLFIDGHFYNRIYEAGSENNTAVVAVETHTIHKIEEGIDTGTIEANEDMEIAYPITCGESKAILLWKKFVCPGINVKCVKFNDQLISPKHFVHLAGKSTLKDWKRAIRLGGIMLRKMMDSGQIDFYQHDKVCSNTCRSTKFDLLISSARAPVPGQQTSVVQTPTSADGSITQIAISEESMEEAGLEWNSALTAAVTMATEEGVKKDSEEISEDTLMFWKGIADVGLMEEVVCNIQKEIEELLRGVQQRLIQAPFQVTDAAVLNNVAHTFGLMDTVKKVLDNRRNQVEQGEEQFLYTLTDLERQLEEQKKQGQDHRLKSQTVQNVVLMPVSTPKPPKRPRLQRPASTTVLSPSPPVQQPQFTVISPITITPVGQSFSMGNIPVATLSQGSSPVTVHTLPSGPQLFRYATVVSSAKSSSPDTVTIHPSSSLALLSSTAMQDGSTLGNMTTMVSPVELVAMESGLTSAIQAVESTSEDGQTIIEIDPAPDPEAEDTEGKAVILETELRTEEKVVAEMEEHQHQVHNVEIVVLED
UniProt P39748, sequence (P39748 whole entry, looked up): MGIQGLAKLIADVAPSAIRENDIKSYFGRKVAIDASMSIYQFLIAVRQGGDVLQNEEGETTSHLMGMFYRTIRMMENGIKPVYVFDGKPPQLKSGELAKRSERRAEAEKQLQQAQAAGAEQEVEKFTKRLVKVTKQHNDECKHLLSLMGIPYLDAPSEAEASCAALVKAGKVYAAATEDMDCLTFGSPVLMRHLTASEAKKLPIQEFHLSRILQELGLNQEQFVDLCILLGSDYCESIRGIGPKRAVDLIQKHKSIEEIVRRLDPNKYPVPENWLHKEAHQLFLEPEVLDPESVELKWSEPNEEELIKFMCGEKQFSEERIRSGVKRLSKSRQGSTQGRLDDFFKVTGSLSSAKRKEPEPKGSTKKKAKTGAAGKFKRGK

| Target | log2 fold change [1] | log2 fold change (filanesib) | log2 fold change (zotarolimus) | log2 fold change (idasanutlin) | log2 fold change (alisertib) | log2 fold change [2] | log2 fold change (gefitinib) | log2 fold change [3] | log2 fold change (lapatinib) | log2 fold change (pictilisib) | log2 fold change [4] | log2 fold change (crizotinib) | log2 fold change [5] | log2 fold change [6] | log2 fold change (duvelisib) | log2 fold change (gandotinib) | log2 fold change (tozasertib) | log2 fold change [7] | log2 fold change (doramapimod) | log2 fold change (ispinesib) |
| --- | --- | --- | --- | --- | --- | --- | --- | --- | --- | --- | --- | --- | --- | --- | --- | --- | --- | --- | --- | --- |
| HNRNPH1 (UniProt P31943) | 0.069 | 0 | 0.091 | 0.048 | 0.028 | -0.192 | -0.015 | 0.068 | 0.046 | -0.135 | 0.027 | -0.171 | -0.012 | 0.02 | -0.026 | -0.017 | -0.01 | 0.126 | -0.012 | -0.068 |
| GEMIN6 (UniProt Q8WXD5) | 0.001 | 0.005 | 0.154 | 0.071 | -0.019 | 0.006 | -0.003 | 0.096 | -0.077 | 0.064 | -0.076 | -0.055 | 0.097 | 0.091 | 0.088 | 0.034 | -0.028 | 0.034 | -0.016 | -0.017 |
| FEN1 (UniProt P39748) | 0.06 | -0.215 | 0.027 | -0.099 | 0.019 | 0.039 | -0.029 | 0.096 | -0.098 | -0.005 | 0.018 | -0.488 (active) | 0.367 | -0.018 | 0.07 | -0.162 | -0.024 | 0.177 | -0.065 | -0.126 |
| HK2 (UniProt P52789) | 0.035 | 0.031 | 0.03 | -0.064 | -0.124 | 0.097 | -0.07 | 0.005 | -0.206 | -0.353 (active) | -0.156 | 0.082 | 0.03 | -0.014 | 0.014 | -0.297 (active) | -0.028 | 0.013 | -0.026 | 0.161 |
| GLS (UniProt O94925) | 0.009 | 0.029 | 0.027 | -0.192 | 0.143 | 0.22 | 0.033 | -0.009 | -0.052 | 0.049 | 0.033 | 0.05 | 0.209 | -0.049 | 0.053 | -0.17 | 0.012 | 0.054 | -0.105 | 0.118 |
| GLB1 (UniProt P16278) | 0.002 | -0.033 | 0.009 | -0.015 | -0.078 | -0.015 | 0.031 | 0.045 | 0.024 | 0.006 | 0.024 | -0.221 (active) | -0.074 | 0.007 | -0.022 | 0 | 0.036 | -0.004 | 0.013 | -0.255 (active) |
| HEATR5B (UniProt Q9P2D3) | -0.006 | -0.005 | -0.071 | 0 | 0.006 | 0.039 | -0.045 | 0.033 | 0.018 | -0.065 | 0.055 | -0.058 | -0.11 | 0.103 | -0.026 | -0.039 | -0.019 | 0.036 | -0.015 | -0.021 |
| GUSB (UniProt P08236) | -0.063 | -0.016 | 0.014 | 0.034 | 0.022 | -0.084 | -0.013 | -0.027 | 0.016 | 0.098 | 0.053 | 0.004 | -0.018 | 0.063 | 0.066 | 0.051 | 0.006 | -0.039 | 0.042 | -0.03 |
| IDH3A (UniProt P50213) | 0 | -0.067 | 0.007 | -0.074 | -0.063 | -0.009 | 0.039 | 0.022 | 0.017 | -0.021 | 0.023 | 0.006 | 0.07 | -0.046 | 0.063 | -0.037 | -0.029 | 0.022 | -0.024 | 0.013 |
| HIP1 (UniProt O00291) | 0.022 | -0.026 | 0.017 | -0.003 | -0.269 | 0.029 | 0.016 | 0.047 | 0.059 | 0 | 0.054 | -0.131 | 0.035 | -0.002 | 0.085 | 0.029 | -0.086 | 0.027 | 0 | -0.033 |
| HPCAL1 (UniProt P37235) | -0.085 | -0.128 | -0.017 | -0.062 | 0.002 | -0.012 | -0.021 | 0.06 | -0.027 | 0.013 | 0.015 | 0.011 | 0.08 | -0.047 | 0.032 | -0.033 | 0.024 | -0.014 | -0.027 | -0.054 |
| FUBP3 (UniProt Q96I24) | 0.129 | 0.055 | -0.072 | 0.049 | 0.034 | 0.165 | -0.049 | 0.009 | 0.006 | -0.062 | -0.076 | -0.046 | -0.083 | 0.065 | -0.002 | -0.106 | -0.028 | 0.013 | -0.025 | -0.049 |
| FKBP7 (UniProt Q9Y680) | -0.152 | -0.036 | -0.029 | 0.047 | -0.063 | 0.047 | 0.086 | 0.003 | -0.065 | -0.007 | 0.052 | 0.094 | 0.003 | 0.114 | -0.043 | 0.114 | -0.054 | 0.005 | -0.023 | 0.044 |
| GMEB1 (UniProt Q9Y692) | 0.049 | 0.205 | 0.042 | 0.027 | -0.041 | -0.042 | -0.049 | 0.008 | 0.031 | -0.087 | -0.036 | 0.02 | 0.04 | -0.045 | 0.025 | -0.11 | 0.03 | 0.049 | -0.038 | 0.01 |
| GSTP1 (UniProt P09211) | -0.033 | -0.038 | 0.004 | -0.033 | -0.003 | -0.003 | 0.021 | 0.069 | -0.032 | 0.035 | 0.023 | 0.038 | 0.033 | -0.067 | 0.037 | -0.005 | -0.008 | 0 | -0.019 | 0.058 |
| HMGCR isoform 3 (UniProt P04035) | -0.097 | -0.027 | 0 | 0.188 | -0.146 | 0.166 | 0.01 | -0.045 | -0.066 | -0.13 | -0.259 | 0.071 | -0.234 | -0.004 | 0.003 | 0.092 | -0.088 | -0.065 | 0.025 | 0.111 |
